Bioassay records deposited in PubChem by National Center for Advancing Translational Sciences (NCATS).
In the library only some 8.6% were active in any assay of this set; here they are far more common.
Lassa entry: qHTS for Inhibitors of binding or entry into cells for Lassa Virus; 4.1% of 18,000 active; Lassa virus pseudotyped entry inhibition, cell-based qHTS; AID 720533, 2013; Potency, µM (titrated, usually from 49.2 µM), most hits filed as inhibitors
MARV entry inh: qHTS for Inhibitors of binding or entry into cells for Marburg Virus; Marburg virus pseudotype entry/binding inhibition, cell-based; AID 720532, 2013; Potency, µM (top dose mostly 49.2 µM), usual class: inhibitors; 6.5% of 18,000 active
Each line names hits and unclear results; the compound was inactive in the other large screens; ! = a repeat was not active. Calls come from the whole dose curve; tested in HEK293 cells.

CC=CC1=CC2=CC(=O)C(C)(OC(=O)c3c(C)cc(O)cc3O)C(=O)C2=CO1 (stereo not drawn)	none (no result: Lassa entry)
COc1c(C)c2c(c(O)c1C/C=C(\C)CCC(=O)OCCN1CCOCC1)C(=O)OC2	Lassa entry 1.12µM, MARV entry inh 1.12µM
CNc1ccc2oc(C[C@@H]3OC4(CC[C@@H]3C)O[C@H](C(C)C(=O)c3ccc[nH]3)[C@H](C)C[C@H]4C)nc2c1C(=O)O (stereo partly drawn)	Lassa entry inconclusive, MARV entry inh 5.62µM
O=C1NCN(c2ccccc2)C12CCN(CCCC(c1ccc(F)cc1)c1ccc(F)cc1)CC2	Lassa entry inconclusive, MARV entry inh 1.4µM
CN(C)CCNC(=O)Nc1ccc(N(C)c2ccnc(Nc3ccc(CS(C)(=O)=O)cc3)n2)cc1	none
COc1cc2c(cc1OC)C(C)NCC2 (stereo not drawn)	none
CCCCC/C=C\C/C=C\C/C=C\C/C=C\CCCC(=O)NCC(=O)O	Lassa entry inconclusive
CC(C)=CCCC(C)=CCON=C1C[C@@H](O)[C@@H](O)[C@@H]2[C@H]3C(=O)N(c4cccc(Oc5ccccc5)c4)C(=O)[C@@H]3CC[C@H]12	none
C[C@@H]1C=CCC(=O)N[C@@H](c2ccc3ccccc3c2)[C@H](C)C=CCC(=O)N[C@@H]1c1ccc2ccccc2c1	MARV entry inh inconclusive
C[C@@H]1CC=C[C@@H]2[C@H]1C(=O)N(Cc1ccccc1)[C@H]2c1cccc(Br)c1	none
C#CCCCON=C1C[C@@H](O)[C@H](O)[C@H]2[C@@H]3C(=O)N(c4ccc(F)cc4F)C(=O)[C@@H]3CC[C@H]12	none
CC[C@H]1OC(=O)C[C@@H](O)[C@H](C)[C@@H](O[C@@H]2O[C@H](C)[C@@H](O[C@H]3C[C@@](C)(O)[C@@H](O)[C@H](C)O3)[C@H](N(C)C)[C@H]2O)[C@@H](CC=O)C[C@@H](C)C(=O)/C=C/C(C)=C/[C@@H]1CO[C@@H]1O[C@H](C)[C@@H](O)[C@@H](OC)[C@H]1OC	none
CC(=O)OC1(c2ccccc2)CCN(CCc2ccccc2)CC1	MARV entry inh inconclusive
C=C[C@@H](C[C@@H]1C=C[C@H]2C[C@H](C=C)OP(=O)(O1)O2)O[Si](C)(C)C(C)(C)C	MARV entry inh inconclusive
COc1ccc(C=CC2=C[C@]3(C)C[C@]2(C)[C@H](c2ccc(OC)cc2)CC3=O)cc1	none
Cc1c(C(=O)NCc2nccs2)cnn1-c1ncc2c(n1)-c1ccccc1CC2	none
C(=Cc1nc(-c2ccccc2)oc1Nc1ccc2ccccc2c1)c1ccccc1	none
O=C(O)c1ccc(OCCCOc2ccc(C(=O)O)cc2)cc1	none
COc1ccc(-c2nc3cc(C)ccc3cc2CN(C(=O)c2ccco2)C2CC2)cc1OC	none
COc1ccc(CN2CCCC(c3nc(-c4ccncc4)ncc3-c3ccccc3)C2)c(OC)c1OC (stereo not drawn)	MARV entry inh inconclusive
O=C(O)/C=C\C(=O)O	none
O=c1nc2ccccc2c2n1C[C@H](CN1CCN(c3ccccc3)CC1)N2	none
C[C@@H]1[C@H](O)[C@@H](C)/C=C/C=C\C=C\C=C\C=C\C=C\C=C\[C@H](O[C@@H]2O[C@H](C)[C@@H](O)[C@H](N)[C@@H]2O)C[C@@H]2O[C@](O)(C[C@@H](O)C[C@@H](O)[C@H](O)CC[C@@H](O)C[C@@H](O)CC(=O)O[C@H]1C)C[C@H](O)[C@H]2C(=O)O (stereo in doubt)	none
CCC(/C=C1\Sc2ccc(OC)cc2N1CCO)=C\c1sc2ccc(OC)cc2[n+]1CCO	none
C=C1CCC(O)C/C1=C\C=C1/CCCC2(C)C1CCC2C(C)/C=C/C(C)C(C)C (stereo not drawn)	none
CN1C(CC(=O)c2ccccc2)CCCC1CC(O)c1ccccc1 (stereo not drawn)	MARV entry inh inconclusive
COC(=O)C1=C2C=C(C)CC(C)N2C(=O)NC1c1ccccc1 (stereo not drawn)	none
CC1(C)C(=O)NC2=C1C(=O)C(=O)c1ccccc12	Lassa entry 12.6µM, MARV entry inh 3.98µM
Cc1cc(C(=O)NCc2nnc3n2CCN(Cc2ccc4c(c2)Cc2ccccc2-4)CC3)c(C)o1	none
O=C1NC(=O)c2cc(Nc3ccccc3)c(Nc3ccccc3)cc21	Lassa entry 11.2µM, MARV entry inh inconclusive
O=C1c2c(O)ccc(O)c2C(=O)c2c(NCCNCCO)ccc(NCCNCCO)c21	Lassa entry 0.32µM, MARV entry inh 0.1µM
Cc1cc2c(OCC(CNC(C)(C)C)OC(=O)c3ccccc3)cccc2[nH]1 (stereo not drawn)	MARV entry inh 35.5µM
COC(=O)c1c(C)cc(OC(=O)c2c(C)cc(O)c(C=O)c2O)c(C)c1O	Lassa entry 7.94µM, MARV entry inh inconclusive
COC(=O)C1=C[C@H]([C@@H](C)[C@H](OC)c2ccccc2Br)[C@H]2[C@H]1c1ccccc1N2C	none (no result: Lassa entry)
CCN(CC)CCOc1ccc(/C(=C(\Cl)c2ccccc2)c2ccccc2)cc1	Lassa entry 14.1µM! (no result: MARV entry inh)
CN(Cc1cnc2nc(N)nc(N)c2n1)c1ccc(C(=O)N[C@H](CCC(=O)O)C(=O)O)cc1	MARV entry inh 32µM
O=C(O)c1ccccc1Nc1cccc(OCc2ccc3ccccc3n2)c1	Lassa entry 15.8µM, MARV entry inh inconclusive
O=C(c1ccc(Nc2nccc(-c3cc4ccccc4s3)n2)cc1)N1CCC(N2CCCC2)CC1	Lassa entry inconclusive, MARV entry inh 2.24µM
CCN1/C(=C/C=C/c2sc3ccccc3[n+]2CC)Sc2ccccc21	Lassa entry 2.51µM, MARV entry inh 2.82µM
CCN1C(=NCCc2c[nH]c3ccccc23)NC(c2ccccc2)C(C(=O)OC)=C1C (stereo not drawn)	MARV entry inh inconclusive
COc1ccc(-c2cc3c(N)ncnc3o2)cc1	none
COc1cccc([C@H]2Oc3ccc(OC)cc3C(=NO[C@@H](C)c3cc(-c4c(C)cc(C)cc4C)no3)[C@H]2O)c1	none
COc1ccc(CN2CCOc3ccc(CN4CCC(O)(c5cccnc5)CC4)cc3C2)cc1OC	MARV entry inh inconclusive
C=CCCOP1(=O)O[C@H](C=C)C[C@H](C=C)O1 (stereo partly drawn)	none
C=CCCCN1C(=O)NC(c2ccccc2)C(C(=O)OC)=C1C (stereo not drawn)	none
O=C1/C(=C\c2ccccc2)C[C@@]2(O)[C@H]3Cc4ccc(O)c5c4[C@@]2(CCN3CC2CC2)[C@H]1O5	Lassa entry 4µM, MARV entry inh inconclusive
CCC(C(=O)O)c1ccccc1 (stereo not drawn)	none
CC[C@@H]1CN2CCc3cc(OC)c(OC)cc3[C@H]2C[C@@H]1C[C@H]1NCCc2cc(OC)c(OC)cc21	Lassa entry 0.316µM, MARV entry inh inconclusive
OCc1ccc(Cl)cc1Cl	none
C=CC1CC(C=C)OP(=O)(OC[C@H](C)[C@@H](O[Si](C)(C)C(C)(C)C)[C@@H](C)C=C)O1 (stereo partly drawn)	none
CC(=O)OC[C@H]1O[C@H](CCON=C(C)CCN2CCCc3nc(C)c(C)cc32)C=C[C@H]1OC(C)=O	none
